Test results taken from PMC7862700, “An all-to-all approach to the identification of sequence-specific readers for epigenetic DNA modifications on cytosine”.

How the values were obtained:
Assay in all cases: DAPPL (digital affinity profiling via proximity ligation, sequencing); 10 mM Tris-HCl pH 7.5, 50 mM NaCl, 1 mM DTT, 4% glycerol, room temperature, 30 min; GST-TFs on glutathione beads, 16-mer random dsDNA library, 0.1% formaldehyde crosslink after washing; high values mean tight binding
Settings in all cases: protein: recombinant; tags: N-terminal GST; dsDNA, one strand shown
ELK1 = target: T1, ELK1 (Homo sapiens, UniProt P19419 1-428)
T1 sequence: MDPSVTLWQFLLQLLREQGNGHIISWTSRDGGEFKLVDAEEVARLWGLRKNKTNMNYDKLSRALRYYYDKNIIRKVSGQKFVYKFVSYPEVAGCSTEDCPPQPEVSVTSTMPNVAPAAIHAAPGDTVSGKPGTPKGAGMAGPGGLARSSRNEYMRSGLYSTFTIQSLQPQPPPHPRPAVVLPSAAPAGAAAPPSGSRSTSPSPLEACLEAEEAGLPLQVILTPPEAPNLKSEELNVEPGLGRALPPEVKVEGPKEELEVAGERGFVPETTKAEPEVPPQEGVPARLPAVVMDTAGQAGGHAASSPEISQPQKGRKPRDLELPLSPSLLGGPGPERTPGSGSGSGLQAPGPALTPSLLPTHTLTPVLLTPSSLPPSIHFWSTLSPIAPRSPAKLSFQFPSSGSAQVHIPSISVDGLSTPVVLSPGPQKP
Method in brief: (§1)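 Beads coated with glutathione captured GST-fused human transcription factors that had been expressed in yeast, and the factors were then given DNA barcodes and pooled with a tag-only sample. The pools were incubated with 200 nmole of a random double-stranded 16-mer DNA library in Tris/NaCl/DTT/glycerol buffer for 30 min at room temperature, washed, crosslinked with 0.1% formaldehyde and proximity-ligated with BsaI/T4 ligase at 37 °C for 1 h. PCR amplification and Illumina NextSeq500 sequencing came last. Binding signal is each hexamer's read frequency for a factor divided by its frequency for the tag-only sample.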

GABPA = target: T2, GABPA (Homo sapiens, UniProt Q06546 1-454)
T2 sequence: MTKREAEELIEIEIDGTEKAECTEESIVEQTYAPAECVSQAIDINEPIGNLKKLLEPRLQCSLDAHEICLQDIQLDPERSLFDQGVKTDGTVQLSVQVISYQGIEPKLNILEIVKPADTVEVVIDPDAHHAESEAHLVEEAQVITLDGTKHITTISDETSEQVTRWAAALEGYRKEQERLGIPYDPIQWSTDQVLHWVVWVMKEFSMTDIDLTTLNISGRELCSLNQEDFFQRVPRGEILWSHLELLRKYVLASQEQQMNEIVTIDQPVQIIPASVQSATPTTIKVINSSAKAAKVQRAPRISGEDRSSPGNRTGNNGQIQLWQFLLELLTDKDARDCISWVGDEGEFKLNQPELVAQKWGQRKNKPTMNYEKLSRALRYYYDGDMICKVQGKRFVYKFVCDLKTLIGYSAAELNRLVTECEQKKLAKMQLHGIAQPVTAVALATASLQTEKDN
Method in brief: as §1

ERG = target: T3, ERG (Homo sapiens, UniProt P11308 1-479)
T3 sequence: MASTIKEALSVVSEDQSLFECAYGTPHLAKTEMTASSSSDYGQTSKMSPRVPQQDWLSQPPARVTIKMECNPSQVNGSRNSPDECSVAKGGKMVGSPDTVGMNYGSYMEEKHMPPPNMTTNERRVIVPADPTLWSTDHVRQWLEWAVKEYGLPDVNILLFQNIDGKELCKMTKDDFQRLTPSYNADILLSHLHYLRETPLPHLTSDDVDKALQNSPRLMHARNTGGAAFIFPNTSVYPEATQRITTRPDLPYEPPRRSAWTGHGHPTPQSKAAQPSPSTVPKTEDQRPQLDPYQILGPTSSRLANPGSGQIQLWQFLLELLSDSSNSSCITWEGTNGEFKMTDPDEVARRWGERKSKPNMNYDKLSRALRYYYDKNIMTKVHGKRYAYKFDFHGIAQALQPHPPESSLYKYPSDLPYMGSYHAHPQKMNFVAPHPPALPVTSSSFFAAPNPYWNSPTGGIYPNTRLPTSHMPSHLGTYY
Method in brief: as §1

ELF1 = ELF1 (Homo sapiens, UniProt P32519 1-619)
ELF1, sequence (P32519 whole entry): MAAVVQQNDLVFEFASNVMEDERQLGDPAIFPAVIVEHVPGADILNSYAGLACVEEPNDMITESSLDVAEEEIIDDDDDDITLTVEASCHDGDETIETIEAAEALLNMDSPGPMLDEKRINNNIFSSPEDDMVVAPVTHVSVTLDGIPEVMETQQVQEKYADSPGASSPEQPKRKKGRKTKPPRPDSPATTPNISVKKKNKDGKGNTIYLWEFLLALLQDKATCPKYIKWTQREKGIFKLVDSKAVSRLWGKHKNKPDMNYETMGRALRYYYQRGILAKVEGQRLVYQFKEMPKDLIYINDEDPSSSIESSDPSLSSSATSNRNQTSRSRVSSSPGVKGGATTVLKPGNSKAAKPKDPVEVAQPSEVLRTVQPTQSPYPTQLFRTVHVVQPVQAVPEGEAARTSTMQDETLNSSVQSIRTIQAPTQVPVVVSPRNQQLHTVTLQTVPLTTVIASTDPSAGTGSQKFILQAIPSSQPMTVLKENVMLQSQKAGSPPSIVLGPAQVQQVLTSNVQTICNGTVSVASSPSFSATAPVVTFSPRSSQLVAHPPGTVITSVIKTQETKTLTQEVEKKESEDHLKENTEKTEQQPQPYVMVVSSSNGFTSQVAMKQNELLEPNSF
Method in brief: as §1

EHF = target: T4, EHF (Homo sapiens, UniProt Q9NZC4 1-300)
T4 sequence: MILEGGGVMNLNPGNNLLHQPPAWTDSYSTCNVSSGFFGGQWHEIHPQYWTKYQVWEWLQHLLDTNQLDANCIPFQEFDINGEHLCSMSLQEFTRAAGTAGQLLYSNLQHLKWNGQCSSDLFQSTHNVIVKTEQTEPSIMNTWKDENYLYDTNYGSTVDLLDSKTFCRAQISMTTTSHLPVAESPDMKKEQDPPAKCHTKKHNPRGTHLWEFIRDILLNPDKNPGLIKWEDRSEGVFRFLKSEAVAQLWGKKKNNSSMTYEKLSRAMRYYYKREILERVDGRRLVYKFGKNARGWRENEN
Method in brief: as §1

SPIB = SPIB (Homo sapiens, UniProt Q01892 1-262)
SPIB, sequence (Q01892 whole entry): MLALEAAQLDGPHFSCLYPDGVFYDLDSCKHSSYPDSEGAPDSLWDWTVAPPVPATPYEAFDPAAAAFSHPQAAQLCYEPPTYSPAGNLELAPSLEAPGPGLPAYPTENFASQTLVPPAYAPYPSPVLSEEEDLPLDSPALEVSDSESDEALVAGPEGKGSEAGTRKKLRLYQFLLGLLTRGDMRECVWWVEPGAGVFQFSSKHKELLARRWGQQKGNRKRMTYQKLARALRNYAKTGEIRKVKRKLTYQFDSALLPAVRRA
Method in brief: as §1

ELK3 = target: T5, ELK3 (Homo sapiens, UniProt P41970 1-407)
T5 sequence: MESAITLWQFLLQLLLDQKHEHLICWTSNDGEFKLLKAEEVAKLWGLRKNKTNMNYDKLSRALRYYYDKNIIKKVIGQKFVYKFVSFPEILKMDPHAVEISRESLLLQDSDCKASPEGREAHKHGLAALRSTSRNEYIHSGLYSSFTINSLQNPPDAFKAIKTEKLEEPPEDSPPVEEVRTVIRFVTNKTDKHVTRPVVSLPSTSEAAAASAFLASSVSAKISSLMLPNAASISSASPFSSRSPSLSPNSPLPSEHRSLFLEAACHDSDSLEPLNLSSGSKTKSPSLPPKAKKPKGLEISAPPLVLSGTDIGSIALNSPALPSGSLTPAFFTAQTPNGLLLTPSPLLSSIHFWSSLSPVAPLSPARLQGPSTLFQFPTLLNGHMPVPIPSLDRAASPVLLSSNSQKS
Method in brief: as §1

SPIC = target: T6, SPIC (Homo sapiens, UniProt Q8N5J4 1-248)
T6 sequence: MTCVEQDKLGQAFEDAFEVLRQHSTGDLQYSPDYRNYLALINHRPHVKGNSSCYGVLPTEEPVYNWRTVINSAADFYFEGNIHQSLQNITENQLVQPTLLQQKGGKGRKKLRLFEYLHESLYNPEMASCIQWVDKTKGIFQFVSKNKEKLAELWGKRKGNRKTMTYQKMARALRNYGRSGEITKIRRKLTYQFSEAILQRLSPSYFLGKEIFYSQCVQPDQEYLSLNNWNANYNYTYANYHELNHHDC
Method in brief: as §1

ELF4 = ELF4 (Homo sapiens, UniProt Q99607 1-663)
ELF4, sequence (Q99607 whole entry): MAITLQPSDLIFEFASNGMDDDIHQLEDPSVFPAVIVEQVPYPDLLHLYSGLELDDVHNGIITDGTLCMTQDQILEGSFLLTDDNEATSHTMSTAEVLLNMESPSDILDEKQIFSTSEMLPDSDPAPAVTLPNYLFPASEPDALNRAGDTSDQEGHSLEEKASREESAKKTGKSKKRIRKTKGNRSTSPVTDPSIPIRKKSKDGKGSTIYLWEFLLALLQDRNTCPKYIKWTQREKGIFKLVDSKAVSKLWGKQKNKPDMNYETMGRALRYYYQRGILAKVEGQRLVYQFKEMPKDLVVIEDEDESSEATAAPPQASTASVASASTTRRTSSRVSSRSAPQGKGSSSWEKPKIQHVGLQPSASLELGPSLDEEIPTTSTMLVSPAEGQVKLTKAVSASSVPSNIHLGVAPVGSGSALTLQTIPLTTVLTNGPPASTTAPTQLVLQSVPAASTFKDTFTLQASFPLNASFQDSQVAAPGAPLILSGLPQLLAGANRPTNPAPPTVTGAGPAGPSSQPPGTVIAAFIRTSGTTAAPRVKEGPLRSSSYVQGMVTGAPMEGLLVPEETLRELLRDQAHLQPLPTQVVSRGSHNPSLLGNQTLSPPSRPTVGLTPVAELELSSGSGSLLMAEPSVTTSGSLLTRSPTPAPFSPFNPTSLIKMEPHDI
Method in brief: as §1

ELK4 = target: T7, ELK4 (Homo sapiens, UniProt P28324-2 1-405)
T7 sequence: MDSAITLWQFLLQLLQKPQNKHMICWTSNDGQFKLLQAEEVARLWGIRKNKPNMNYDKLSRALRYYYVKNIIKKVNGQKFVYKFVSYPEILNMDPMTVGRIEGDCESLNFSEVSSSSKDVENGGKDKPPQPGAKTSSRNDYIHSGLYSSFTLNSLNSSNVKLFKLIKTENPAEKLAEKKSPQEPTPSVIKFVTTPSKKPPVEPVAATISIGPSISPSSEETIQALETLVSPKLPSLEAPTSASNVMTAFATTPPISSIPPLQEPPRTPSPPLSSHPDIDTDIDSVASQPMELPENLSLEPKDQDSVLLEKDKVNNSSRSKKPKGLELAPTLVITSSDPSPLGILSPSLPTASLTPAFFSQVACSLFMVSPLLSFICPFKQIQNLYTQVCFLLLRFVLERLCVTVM
Method in brief: as §1

ETV1 = ETV1 (Homo sapiens, UniProt P50549 1-477)
ETV1, sequence (P50549 whole entry): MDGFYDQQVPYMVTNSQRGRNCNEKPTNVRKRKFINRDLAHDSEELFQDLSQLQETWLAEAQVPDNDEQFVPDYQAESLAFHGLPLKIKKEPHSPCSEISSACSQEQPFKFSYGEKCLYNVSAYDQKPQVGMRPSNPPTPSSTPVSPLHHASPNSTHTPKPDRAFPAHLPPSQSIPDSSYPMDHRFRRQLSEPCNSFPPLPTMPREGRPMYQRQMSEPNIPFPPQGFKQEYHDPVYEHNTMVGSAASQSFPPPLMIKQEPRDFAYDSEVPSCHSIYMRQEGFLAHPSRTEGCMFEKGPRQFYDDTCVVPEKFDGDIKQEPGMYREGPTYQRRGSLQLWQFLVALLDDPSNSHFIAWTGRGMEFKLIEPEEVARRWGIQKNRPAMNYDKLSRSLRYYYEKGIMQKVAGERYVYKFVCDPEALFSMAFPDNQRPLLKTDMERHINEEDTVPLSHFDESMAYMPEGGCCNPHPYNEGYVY
Method in brief: as §1

ERF = target: T8, ERF (Homo sapiens, UniProt P50548 1-548)
T8 sequence: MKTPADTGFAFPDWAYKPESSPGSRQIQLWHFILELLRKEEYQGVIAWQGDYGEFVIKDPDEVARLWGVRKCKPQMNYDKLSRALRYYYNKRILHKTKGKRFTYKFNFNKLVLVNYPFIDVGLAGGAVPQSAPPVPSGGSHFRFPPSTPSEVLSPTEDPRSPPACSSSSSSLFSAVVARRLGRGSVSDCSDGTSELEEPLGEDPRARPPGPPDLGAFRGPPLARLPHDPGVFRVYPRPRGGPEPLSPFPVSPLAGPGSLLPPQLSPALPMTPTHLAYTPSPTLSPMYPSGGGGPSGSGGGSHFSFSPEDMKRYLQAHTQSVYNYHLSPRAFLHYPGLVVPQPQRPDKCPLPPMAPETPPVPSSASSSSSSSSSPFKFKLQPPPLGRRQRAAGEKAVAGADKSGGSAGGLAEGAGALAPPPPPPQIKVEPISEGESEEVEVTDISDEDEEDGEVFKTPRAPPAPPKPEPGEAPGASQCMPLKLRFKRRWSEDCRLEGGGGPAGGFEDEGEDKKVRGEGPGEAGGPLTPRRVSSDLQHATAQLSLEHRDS
Method in brief: as §1

ETV3L = target: T9, ETV3L (Homo sapiens, UniProt Q6ZN32 1-361)
T9 sequence: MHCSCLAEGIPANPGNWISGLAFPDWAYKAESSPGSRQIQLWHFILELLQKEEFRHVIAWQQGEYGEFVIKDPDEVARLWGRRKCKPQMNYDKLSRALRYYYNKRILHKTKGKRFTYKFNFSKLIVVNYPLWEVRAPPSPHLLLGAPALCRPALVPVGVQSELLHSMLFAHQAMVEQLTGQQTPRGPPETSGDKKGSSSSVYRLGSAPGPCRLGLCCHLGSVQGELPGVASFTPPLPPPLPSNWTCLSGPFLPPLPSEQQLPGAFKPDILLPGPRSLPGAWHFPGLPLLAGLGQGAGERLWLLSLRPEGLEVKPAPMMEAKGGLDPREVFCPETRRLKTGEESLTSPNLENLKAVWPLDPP
Method in brief: as §1

ETS2 = target: T10, ETS2 (Homo sapiens, UniProt P15036 1-469)
T10 sequence: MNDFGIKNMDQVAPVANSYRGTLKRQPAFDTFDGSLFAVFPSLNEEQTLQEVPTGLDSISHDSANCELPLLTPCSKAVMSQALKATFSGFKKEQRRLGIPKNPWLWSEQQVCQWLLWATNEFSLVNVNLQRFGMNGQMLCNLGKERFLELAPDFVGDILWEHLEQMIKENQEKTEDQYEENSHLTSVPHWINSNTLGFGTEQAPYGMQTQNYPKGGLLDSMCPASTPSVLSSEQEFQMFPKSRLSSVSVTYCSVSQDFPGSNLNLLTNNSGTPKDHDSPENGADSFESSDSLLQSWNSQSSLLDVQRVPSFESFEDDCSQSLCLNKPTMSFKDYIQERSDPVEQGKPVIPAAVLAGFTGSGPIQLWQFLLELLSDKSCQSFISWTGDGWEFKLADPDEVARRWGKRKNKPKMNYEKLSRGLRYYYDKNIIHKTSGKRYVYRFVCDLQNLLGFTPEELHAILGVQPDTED
Method in brief: as §1

SPDEF = target: T11, SPDEF (Homo sapiens, UniProt O95238 1-335)
T11 sequence: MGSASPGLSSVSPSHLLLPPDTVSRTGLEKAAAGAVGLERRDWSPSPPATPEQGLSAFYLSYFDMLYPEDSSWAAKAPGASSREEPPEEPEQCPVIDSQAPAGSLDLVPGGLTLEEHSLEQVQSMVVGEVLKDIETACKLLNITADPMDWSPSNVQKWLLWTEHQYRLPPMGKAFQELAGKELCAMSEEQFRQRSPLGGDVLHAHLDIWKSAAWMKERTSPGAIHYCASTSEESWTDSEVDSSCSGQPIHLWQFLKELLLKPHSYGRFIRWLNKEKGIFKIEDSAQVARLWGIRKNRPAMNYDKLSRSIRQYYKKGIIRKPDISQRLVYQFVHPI
Method in brief: as §1

ETV7 = target: T12, ETV7 (Homo sapiens, UniProt Q9Y603 1-341)
T12 sequence: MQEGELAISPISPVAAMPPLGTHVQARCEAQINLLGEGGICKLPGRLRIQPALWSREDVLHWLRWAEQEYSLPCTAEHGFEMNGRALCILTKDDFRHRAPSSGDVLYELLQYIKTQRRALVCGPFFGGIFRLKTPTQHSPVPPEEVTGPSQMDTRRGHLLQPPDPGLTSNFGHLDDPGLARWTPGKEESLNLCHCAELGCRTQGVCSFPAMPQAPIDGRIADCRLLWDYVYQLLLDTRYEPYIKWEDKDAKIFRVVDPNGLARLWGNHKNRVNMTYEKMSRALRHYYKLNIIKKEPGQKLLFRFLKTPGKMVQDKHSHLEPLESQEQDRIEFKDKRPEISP
Method in brief: as §1

ETV6 = ETV6 (Homo sapiens, UniProt P41212 1-452)
ETV6, sequence (P41212 whole entry): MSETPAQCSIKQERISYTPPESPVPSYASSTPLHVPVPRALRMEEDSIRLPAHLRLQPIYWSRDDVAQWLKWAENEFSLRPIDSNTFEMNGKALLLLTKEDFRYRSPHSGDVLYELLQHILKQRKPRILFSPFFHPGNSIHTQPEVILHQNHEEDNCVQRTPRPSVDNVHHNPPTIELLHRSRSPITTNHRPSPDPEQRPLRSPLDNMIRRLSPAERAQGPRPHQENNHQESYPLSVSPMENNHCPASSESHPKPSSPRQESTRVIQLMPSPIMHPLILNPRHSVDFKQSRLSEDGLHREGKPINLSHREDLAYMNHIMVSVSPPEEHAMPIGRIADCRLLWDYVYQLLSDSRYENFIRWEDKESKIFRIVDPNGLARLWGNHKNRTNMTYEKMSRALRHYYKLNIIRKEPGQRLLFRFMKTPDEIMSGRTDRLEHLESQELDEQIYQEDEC
Method in brief: as §1

CGTCTG
binding signal (ELK1): 1.06 fold enrichment (6-mer frequency, TF over GST control)
binding signal (GABPA): 1.06 fold enrichment (6-mer frequency, TF over GST control)
binding signal (ERG): 1.11 fold enrichment (6-mer frequency, TF over GST control)
binding signal (ELF1): 1.11 fold enrichment (6-mer frequency, TF over GST control)
binding signal (EHF): 1.07 fold enrichment (6-mer frequency, TF over GST control)
binding signal (SPIB): 1.18 fold enrichment (6-mer frequency, TF over GST control)
binding signal (ELK3): 1.05 fold enrichment (6-mer frequency, TF over GST control)
binding signal (SPIC): 1.17 fold enrichment (6-mer frequency, TF over GST control)
binding signal (ELF4): 1.05 fold enrichment (6-mer frequency, TF over GST control)
binding signal (ELK4): 1.08 fold enrichment (6-mer frequency, TF over GST control)
binding signal (ETV1): 1.12 fold enrichment (6-mer frequency, TF over GST control)
binding signal (ERF): 1.11 fold enrichment (6-mer frequency, TF over GST control)
binding signal (ETV3L): 1.14 fold enrichment (6-mer frequency, TF over GST control)
binding signal (ETS2): 1.08 fold enrichment (6-mer frequency, TF over GST control)
binding signal (SPDEF): 1.05 fold enrichment (6-mer frequency, TF over GST control)
binding signal (ETV7): 1.02 fold enrichment (6-mer frequency, TF over GST control)
binding signal (ETV6): 1.01 fold enrichment (6-mer frequency, TF over GST control)
